In PubChem BioAssay (NCATS):
Several values for one entry are separate records, joined by “and”; a condition that tells them apart may be missing. Equal entries are not always repeated. Results filed as inconclusive are left out. Activity calls are given as the source filed them. Unless noted, calls come from the whole dose curve; as a rule, active = well fitted curve in the direction sought with a large enough effect; inconclusive = small, poorly fitted or top-dose-only effect, or another doubt; inactive = no such curve, though single readings can be large; an effect the other way counts as inactive or inconclusive.

Columns and labels:
[1] = biological target: Cellular tumor antigen p53 (Homo sapiens) (UniProt P04637); assay: Primary qHTS for small molecule compounds that upregulate eGFP-tagged delta133p53alpha (in N-terminal) cells. (AID 2060322); details: NCI-H358 eGFP-delta133p53alpha fluorescence, 24 h; activation: stronger effect = higher value; note: nearly all actives have a fitted effect of over 75% in size; note: potency is the fitted concentration of half-maximal effect;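 for activation: cells pre-induced with doxycycline then dosed without doxycycline; series mostly up to about 56 µM; 0% = DMSO vehicle and 100% = reference activator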
Outline: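 NCI-H358 cells pre-induced 24 h with 10 ng/ml doxycycline for eGFP-delta133p53alpha, plated dox-free and exposed 24 h at 37C to titrated compounds. Fixed, Hoechst-stained; gated GFP peak intensity by laser scanning cytometry, normalized to DMSO (0%) and 57.5 uM 5-azacytidine (100%).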

[2] = biological target: Aldehyde dehydrogenase, mitochondrial (Homo sapiens) (UniProt P05091); assay: qHTS for Inhibitors of the Aldehyde Dehydrogenase Family (ALDH2) Validation screens (AID 2061302; active = well fitted inhibition curve with a large enough effect; title and protocol of this record describe different tests; note: potency is the fitted concentration of half-maximal effect)
[3] = biological target: Cellular tumor antigen p53 (Homo sapiens) (UniProt P04637); assay: Primary qHTS for small molecule compounds that upregulate eGFP-tagged delta133p53alpha (in C-terminal) cells. (AID 2060324);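 note: 0% = DMSO wells and 100% = 57.5 µM 5-azacytidine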
Outline: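 Doxycycline (100 ng/ml, 24 h) first induced the eGFP fusion in NCI-H358 C-terminal-tag cells. Washed-out cells then received titrated compounds for 24 h at 37 °C before paraformaldehyde fixation, Hoechst staining and cytometric GFP quantification.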

[4] = biological target: Retinaldehyde dehydrogenase 3 (Homo sapiens) (UniProt P47895); assay: qHTS for Inhibitors of the Aldehyde Dehydrogenase Family (ALDH1A3) Validation screen (AID 2061312); note: % is set by controls: 0 for no effect and ±100 for the full control effect; nearly all actives have a fitted effect of over 45% in size
[5] = biological target: Retinal dehydrogenase 2 (Homo sapiens) (UniProt O94788); assay: qHTS for Inhibitors of the Aldehyde Dehydrogenase Family (ALDH1A2) Confirmation screens (AID 2061314); note: nearly all actives have a fitted effect of over 65% in size; note: potency is the fitted concentration of half-maximal effect
[6] = biological target: Aldehyde dehydrogenase 1A1 (Homo sapiens) (UniProt P00352); assay: qHTS for Inhibitors of the Aldehyde Dehydrogenase Family (ALDH1A1) Confirmatory screens (AID 2061316); note: nearly all actives have a fitted effect of over 65% in size; note: potency is the fitted concentration of half-maximal effect
[7] = biological target: Retinaldehyde dehydrogenase 3 (Homo sapiens) (UniProt P47895); assay: qHTS for Inhibitors of the Aldehyde Dehydrogenase Family (ALDH1A3) Primary screen (AID 2061315);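 note: plate controls were DMSO vehicle for no effect and reference inhibitor for full effect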
[8] = BET inhibitor-based combinations targeting novel dependencies in MECOM-rearranged (r) AML: SET-2 cell line (AID 2202231); details: SET-2 AML cells viability, CellTiter-Glo luminescence, 48 h; viability: stronger effect = lower value, series mostly up to about 46 µM;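 note: plate controls were DMSO treated cells for no effect and wells without cells for full effect; nearly all actives have a fitted effect of over 35% in size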
Outline: (§1)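 AML cell lines seeded at 500 cells/well, treated with 11-point dose curves for 48 h. Viability by CellTiter-Glo luminescence, normalised to DMSO and empty wells; activity expressed as AUC and per-cell-line Z-transformed AUC.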

[9] = BET inhibitor-based combinations targeting novel dependencies in MECOM-rearranged (r) AML: OCI-AML3 cell line (AID 2202232); details: Potency: OCI-AML3 viability; note: nearly all actives have a fitted effect of over 35% in size; note: potency is the fitted concentration of half-maximal effect
Outline: as §1

[10] = BET inhibitor-based combinations targeting novel dependencies in MECOM-rearranged (r) AML: MV-4-11 cell line (AID 2202233); note: nearly all actives have a fitted effect of over 45% in size; note: potency is the fitted concentration of half-maximal effect
Outline: (§2)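 Cells at 500/well were exposed for 48 hr to MIPE v5.0 drugs as 11-point dose curves. Viability was read by CellTiter-Glo luminescence and normalized to DMSO and empty-well controls. Activity was expressed as AUC and per-cell-line Z-AUC.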

[11] = BET inhibitor-based combinations targeting novel dependencies in MECOM-rearranged (r) AML: HNT-34 cell line (AID 2202234);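 note: plate controls were vehicle wells for no effect and cell-free wells for full effect; nearly all actives have a fitted effect of over 35% in size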
Outline: as §2

[12] = BET inhibitor-based combinations targeting novel dependencies in MECOM-rearranged (r) AML: UCSD-AML1 cell line (AID 2202235); note: nearly all actives have a fitted effect of over 40% in size; note: potency is the fitted concentration of half-maximal effect
Outline: as §2

[13] = BET inhibitor-based combinations targeting novel dependencies in MECOM-rearranged (r) AML: AML-191 cell line (AID 2202236; note: nearly all actives have a fitted effect of over 35% in size; note: potency is the fitted concentration of half-maximal effect)
Outline: as §1

[14] = BET inhibitor-based combinations targeting novel dependencies in MECOM-rearranged (r) AML: AML-194 cell line (AID 2202237;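 note: plate controls were vehicle wells for no effect and wells without cells for full effect; nearly all actives have a fitted effect of over 40% in size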)
Outline: as §1

[15] = qHTS for Inhibitors of the Aldehyde Dehydrogenase Family (ALDH1A2, ALDH1A3, ALDH2, ALDH3A1) (AID 2061307); note: test system not described further here; potency is the fitted concentration of half-maximal effect; nearly all actives have a fitted effect of over 50% in size
[16] = biological target: Retinaldehyde dehydrogenase 3 (Homo sapiens) (UniProt P47895); assay: qHTS for Inhibitors of the Aldehyde Dehydrogenase Family (ALDH1A3) Confirmatory screens (AID 2061311); note: potency is the fitted concentration of half-maximal effect; nearly all actives have a fitted effect of over 60% in size
[17] = biological target: Aldehyde dehydrogenase, mitochondrial (Homo sapiens) (UniProt P05091); assay: qHTS for Inhibitors of the Aldehyde Dehydrogenase Family (ALDH2) Primary screen (AID 2061308);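 note: plate controls were vehicle for no effect and reference inhibitor for full effect; nearly all actives have a fitted effect of over 55% in size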
[18] = biological target: Aldehyde dehydrogenase, mitochondrial (Homo sapiens) (UniProt P05091); assay: qHTS for Inhibitors of the Aldehyde Dehydrogenase Family (ALDH2) Confirmatory screens (AID 2061303; active = well fitted inhibition curve with a large enough effect; title and protocol of this record describe different tests; note: % is set by controls: 0 for no effect and ±100 for the full control effect; nearly all actives have a fitted effect of over 45% in size)

Sequence of Cellular tumor antigen p53 (Homo sapiens) (P04637 whole entry, looked up, the tested form may be a part): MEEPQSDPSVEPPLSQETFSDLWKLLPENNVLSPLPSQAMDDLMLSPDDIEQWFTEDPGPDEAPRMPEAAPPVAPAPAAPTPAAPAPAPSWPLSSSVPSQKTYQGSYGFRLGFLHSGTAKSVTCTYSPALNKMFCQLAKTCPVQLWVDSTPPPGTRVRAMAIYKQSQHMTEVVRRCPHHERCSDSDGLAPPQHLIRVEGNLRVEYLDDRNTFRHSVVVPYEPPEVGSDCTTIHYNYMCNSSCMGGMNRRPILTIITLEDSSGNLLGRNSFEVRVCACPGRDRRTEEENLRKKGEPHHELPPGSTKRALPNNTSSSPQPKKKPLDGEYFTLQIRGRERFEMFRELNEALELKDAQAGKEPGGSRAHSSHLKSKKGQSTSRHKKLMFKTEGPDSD

N#CC(=C(\N)Sc1ccccc1N)/C(C#N)=C(/N)Sc1ccccc1N
inactive: activation [1] -29.9% | Potency [2]

NS(=O)(=O)c1cccc2c1c([N+](=O)[O-])cc1nc(O)c(O)nc12
active: Potency [5] 25.2 µM | Potency [6] 12.7 µM
inactive: activation [1] -8.06% | Potency [3] | Potency [4]

O=C1Cc2c([nH]c3ccc(Br)cc23)-c2ccccc2N1
inactive: activation [1] -51% | Potency [2]

COc1ccc(/C=C/C(=O)Nc2ccccc2C(=O)O)cc1OC
inactive: activation [1] 22.3% and 8.92% | Potency [3] | Potency [7] | viability [8] 104% | Potency [9] | Potency [10] | Potency [11] | Potency [12] | Potency [13] | Potency [14]

O=C1c2ccccc2C(=O)c2c(NCCc3ccc(O)cc3)ccc(NCCc3ccc(O)cc3)c21
inactive: activation [1] -13.7% | Potency [2]

C=Cc1c(C)c2cc3[nH]c(cc4nc(cc5nc(cc1[nH]2)C(C)=C5CCC(=O)O)C(CCC(=O)O)=C4C)c(C)c3C=C
inactive: activation [1] -11.7% and -48.8% | Potency [3] | Potency [4]
active: Potency [15] 10.1 µM | Potency [16] 25.2 µM | Potency [6] 12.7 µM

COc1ccc(NC(=O)/C=C/c2ccc(Cl)cc2)cc1
inactive: activation [1] -18.7% | Potency [3] | Potency [4]

O=C1NC(=O)/C(=C/c2ccc3nccnc3c2)S1
inactive: activation [1] 18.2% | Potency [3] | viability [8] 113% | Potency [10] | Potency [11] | Potency [12] | Potency [13] | Potency [14]

Oc1cc(O)cc(/C=C/c2ccc(O)c(O)c2)c1
active: Potency [9] 10.5 µM | Potency [10] 10.5 µM | Potency [12] 18.6 µM | Potency [13] 16.6 µM
inactive: activation [1] 11.9% | Potency [3]

Brc1c(NC2=NCCN2)ccc2nccnc12
inactive: activation [1] -0.565% and -20% | Potency [3]
active: Potency [15] 11.3 µM | Potency [16] 5.65 µM | Potency [5] 8.96 µM | Potency [6] 11.3 µM

CC(=O)N[C@H](C(=O)O)C(C)(C)SN=O
inactive: activation [1] -54.1% | Potency [2]

CCn1cc(C(=O)O)c(=O)c2cc3c(cc21)OCO3
inactive: activation [1] 2.82% and -18.3% | Potency [3] | Potency [4]

C[C@](N)(Cc1ccc(O)c(O)c1)C(=O)O
inactive: activation [1] 3.95% and 1.83% and 6.56% | Potency [3] | Potency [9] | Potency [11] | Potency [12] | Potency [14]

O=c1ccc2ccc(O)c(O)c2o1
active: Potency [16] 8.96 µM
inactive: activation [1] 0.546% and -34.3% | Potency [3] | Potency [5]

Fc1ccc([C@@H]2CCNC[C@H]2COc2ccc3c(c2)OCO3)cc1
inactive: activation [1] 28.5% and -0.566% and 41.3% | Potency [2] | Potency [4]

CC12C(=O)OC(=O)C1(C)C1CCC2O1 (centres undefined)
active: Potency [1] 1.69 µM
inactive: Potency [2] | Potency [4]

CC(=O)O[C@H]1C[C@@H]2CC[C@@H]3[C@H](CC[C@@]4(C)[C@H]3C[C@H]([N+]3(C)CCCCC3)[C@@H]4OC(C)=O)[C@@]2(C)C[C@@H]1[N+]1(C)CCCCC1
inactive: activation [1] -16.6% | Potency [2] | Potency [4]

NC(N)=NC(N)=Nc1cccc(Cl)c1
inactive: activation [1] -3.06% | Potency [2] | Potency [4]

C=C1C(=O)O[C@@H]2[C@H]3O[C@]3(C)CCC=C(C)CC[C@@H]12
inactive: activation [1] -45% | Potency [2] | Potency [4]

Nc1ncnc2n[nH]c(Nc3ccc(F)cc3)c12
inactive: activation [1] 1% | Potency [2] | Potency [17] | Potency [4] | Potency [7]

OCC1O[C@H]([S-])[C@H](O)[C@@H](O)[C@@H]1O.[Au+] (some centres undefined)
active: Potency [15] 2.83 µM
inactive: activation [1] 21.8% | Potency [2] | Potency [18] | Potency [6]

O=c1onc2cnc3ccccc3n12
inactive: activation [1] 14.8%
active: Potency [2] 6.31 µM | Potency [15] 0.0318 µM | Potency [6] 4 µM

CC(C)(C)c1ccc(C(O)CCCN2CCC(C(O)(c3ccccc3)c3ccccc3)CC2)cc1 (centres undefined)
inactive: activation [1] 5.86% and -0.341% | Potency [2] | Potency [4]

CCN1CCC[C@H]1CNC(=O)c1cc(S(N)(=O)=O)ccc1OC
inactive: activation [1] -14.2% and 19% and 1.55% | Potency [2] | Potency [17] | Potency [4] | Potency [7]

CCCCNc1c(C(=O)OCC)c(C)nc2c1cnn2CC
inactive: activation [1] 8.47% and 3.05% | Potency [2] | Potency [4]

Oc1cc2c(cc1O)CN(C(=S)NCCc1ccc(Cl)cc1)CCC2
inactive: activation [1] -14.7% | Potency [2]

O=C(O)C1CN(CCCP(=O)(O)O)CCN1 (centres undefined)
inactive: activation [1] -32.5% | Potency [2] | Potency [4]

CN1CCN(c2nc3cc(C(F)(F)F)ccc3n3cccc23)CC1
inactive: activation [1] -11.1% | Potency [2] | Potency [4]

Cc1c(O)cccc1C(=O)N[C@@H](CSc1ccccc1)[C@H](O)CN1C[C@H]2CCCC[C@H]2C[C@H]1C(=O)NC(C)(C)C
inactive: activation [1] -0.838% | Potency [2] | Potency [4]

CN(C)S(=O)(=O)c1ccc2c(c1)/C(=C/c1cc3c([nH]1)CCCC3)C(=O)N2
active: Potency [1] 6.75 µM
inactive: Potency [2] | Potency [4]
